Compound activity (PubChem)
NS1 function inh – influenza NS1 inhibition | Potency, µM (titrated, usually from 46.1 µM), without a hit: at the top dose activity, positive = more growth | 270,000 tested, 0.4% active; also: potency is read from the fitted curve at half-maximal effect; actives are rising curves; nearly all actives have a fitted effect of over 50% in size
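Compounds were scored for reversing the slow growth caused by influenza A NS1 in S. cerevisiae, measured by optical density at 600 nm. Assay medium contained 2% galactose at pH 6.0; NS1-free yeast of the same strain were the positive control.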
Shiga toxin inh – Shiga toxin inhibition; 290,000 tested, 9.2% active; Vero cells, Shiga toxin protein synthesis inhibition reporter; inhibition, % at 38.7 µM; in the data active = inhibition mostly above about 28%, no sharp cut-off; inactive = mostly below about 43%; also: 0% is about no effect
CHX counter – counter-screen for Shiga toxin inhibitors: cycloheximide protein synthesis inhibition; cell reporter, cycloheximide protein synthesis inhibition counterscreen; max response, %; 300,000 tested, 12% active; AID 2314; in the data active = max response mostly above about 13%, no sharp cut-off; inactive = mostly below about 14%; also: read at 38.3 µM for the half of the compounds with a filed dose; 0% is about no effect
SARS PLP yeast – SARS-CoV PLP inhibition in yeast | S. cerevisiae expressing SARS-CoV PLpro, growth rescue | Potency, µM (series often up to 32.9 µM), inactives show at the highest dose activity, positive = growth rescue, actives largely listed as activators | 330,000 tested, 0.19% active | AID 485353; also: potency is read from the fitted curve at half-maximal effect; 0% is about no effect; nearly all actives have a fitted effect of over 55% in size
Pf growth 96h – inhibits malaria parasite growth, 96 h. Potency, µM (highest dose often 28.7 µM), inactives show at the top dose activity change, negative = inhibition, actives largely listed as inhibitors. P. falciparum luciferase reporter growth, 96 h. AID 504834. 320,000 tested, 6.9% active; active = well fitted inhibition curve with a large enough effect; inconclusive = small, poorly fitted or top-dose-only effect, or another doubt; inactive = no such curve, though single readings can be large or run the other way; also: potency is read from the fitted curve at half-maximal effect; % is scaled to controls: 0 for no effect and ±100 for the full control effect
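Plates of compound plus infected erythrocytes (2% hematocrit, 0.05% parasitemia final) incubate 96 hours, 37 C, 5% CO2. Detection reagent added; reduced luminescence from the parasites' luciferase reporter flags inhibition.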
Pf growth 48h – P. falciparum growth inhibition at 48 hours (one generation); P. falciparum luciferase growth in erythrocytes, 48 h; Potency, µM (series often up to 28.7 µM), for inactives: at the highest dose activity change, negative = inhibition, usual class: inhibitors; 310,000 tested, 5.9% active; AID 504832; active = well fitted inhibition curve with a large enough effect; inconclusive = small, poorly fitted or top-dose-only effect, or another doubt; inactive = no such curve, though single readings can be large or run the other way; also: potency is read from the fitted curve at half-maximal effect; % is scaled to controls: 0 for no effect and ±100 for the full control effect
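Here the parasites carry a stable luciferase gene and grow inside erythrocytes in Albumax-based RPMI medium with compound for one erythrocytic cycle. Activity is scored as loss of luminescent signal.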
* marks the source's active call; other numbers are inactive results. Hits are enriched below; roughly 21% of the tested compounds scored in any of these assays. Unless noted, calls follow the shape of the full dose curve.

Results for O=c1c(C(c2ccc(F)cc2)c2c(O)nc3n(c2=O)CCS3)c(O)nc2n1CCS2 ?
NS1 function inh: 8%; Shiga toxin inh: 11; CHX counter: 1; SARS PLP yeast: 2%; Pf growth 96h: 17%; Pf growth 48h: 18%

Results for COc1ccc(NC(=O)C(=O)NCCC2CCCCN2S(=O)(=O)c2ccc(F)cc2)cc1 (centres undefined) ?
SARS PLP yeast: 6%; Pf growth 96h: inconclusive; Pf growth 48h: inconclusive

What do the screens show for `CCOc1ccc(NC(=O)c2ccc3c(c2)N(Cc2ccc(F)cc2)C(=O)CS3=O)cc1` (centres undefined)?
NS1 function inh: inconclusive; Shiga toxin inh: 31; CHX counter: 12; SARS PLP yeast: -3%; Pf growth 96h: inconclusive; Pf growth 48h: 10µM*

What do the screens show for `O=C(NCC(c1ccco1)N1CCN(c2ccc(F)cc2)CC1)C1CCCCC1` (centres undefined)?
SARS PLP yeast: 4%; Pf growth 96h: inconclusive; Pf growth 48h: inconclusive

What do the screens show for `Cc1cccc(SC2CCN(Cc3nc(CC4CC4)no3)CC2)c1`?
NS1 function inh: -2%; Shiga toxin inh: -4; CHX counter: -2; SARS PLP yeast: -1%; Pf growth 96h: -5%; Pf growth 48h: 12%

How did CCc1noc(C)c1C(=O)Nc1ccc(C#N)cc1 do in these assays?
SARS PLP yeast: -7%; Pf growth 96h: 4%; Pf growth 48h: 6%

Results for CC1C/C(=C/c2cccs2)C(=O)/C(=C/c2cccs2)C1 (centres undefined) ?
NS1 function inh: -19%; Shiga toxin inh: 9; CHX counter: 3; SARS PLP yeast: 3%; Pf growth 96h: 41%; Pf growth 48h: -1%

How did COC(=O)c1c(NC(=O)/C=C/C(=O)O)sc(C)c1-c1ccc(C)c(C)c1 do in these assays?
NS1 function inh: -34%; Shiga toxin inh: 18; CHX counter: -1; SARS PLP yeast: -8%; Pf growth 96h: inconclusive; Pf growth 48h: inconclusive

How did Cn1c(N)c(C(=O)COC(=O)c2ccc(-c3ccccc3)cc2)c(=O)n(C)c1=O do in these assays?
SARS PLP yeast: 1%

Results for CCCCNC(=O)N1CCN(c2ccnc3cc(Cl)ccc23)CC1 ?
NS1 function inh: -1%; Shiga toxin inh: -10; CHX counter: -2; SARS PLP yeast: -1%; Pf growth 96h: 3.7µM*; Pf growth 48h: 4.7µM*

How did CC(=O)Nc1ccc(NC2=C(Cl)C(=O)c3ccccc3C2=O)cc1 do in these assays?
Shiga toxin inh: 39; CHX counter: 18; SARS PLP yeast: 1%; Pf growth 96h: 18%; Pf growth 48h: 0%

What do the screens show for `CC1CCC(NC(=O)c2ccc(/C=C3\Oc4ccccc4N(C)C3=O)cc2)CC1` (centres undefined)?
NS1 function inh: 2%; Shiga toxin inh: 42; CHX counter: 25*; SARS PLP yeast: 10%; Pf growth 96h: 16%; Pf growth 48h: 16%

What do the screens show for `O=C(Nc1ccc2c(c1)oc1ccccc12)c1cccnc1`?
NS1 function inh: -51%; Shiga toxin inh: 58; CHX counter: 38*; SARS PLP yeast: -7%; Pf growth 96h: 2.1µM*; Pf growth 48h: inconclusive

Results for CC1(C)Cc2c(sc(NC(=O)c3ccccc3)c2C(=O)O)CO1 ?
NS1 function inh: -3%; Shiga toxin inh: 114*; CHX counter: 61*; SARS PLP yeast: -2%; Pf growth 96h: -4%; Pf growth 48h: 64%

What do the screens show for `COc1cccc(NC(=O)c2cccc(C)c2[N+](=O)[O-])c1`?
NS1 function inh: 0%; Shiga toxin inh: 125*; CHX counter: 28*; SARS PLP yeast: 1%; Pf growth 96h: inconclusive; Pf growth 48h: 73%
